# A selection: hits, their analogues and other compounds. The true share with any hit is near 0.93%.
# RPL19A-GFP yeast – RPL19A-GFP expression modulators in yeast, primary screen, cell-based, S. cerevisiae, multiplex flow cytometry, MLPCN; AID 2025, 2009; S. cerevisiae RPL19A-GFP strain, 3 h; hits give low values; percent response vs DMSO, % at 10 µM; hit rate 0.3% among 330,000;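 active means percent response vs DMSO below 50%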;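 further: median channel GFP fluorescence of the barcoded RPL19A-GFP strain; ratio of sample median GFP to plate DMSO average so 100% = DMSO; lower means less RPL19A-GFP as with rapamycin TOR inhibition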
# CIT2 TOR yeast – modulators of CIT2-GFP expression in yeast, primary screen, S. cerevisiae, GFP fusion, multiplex flow cytometry, MLPCN library; S. cerevisiae CIT2-GFP strain, 3 h; 100 means same as DMSO wells; GFP response vs DMSO, % at 10 µM; hit rate 0.065% among 320,000;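 active means GFP response relative to DMSO above a set limit, near the screen mean plus 3 SD, cut at about 150% in these data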;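 further: ratio of well median GFP fluorescence to mean of DMSO wells on the plate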
# MEP2 TOR yeast – modulators of MEP2-GFP levels in yeast, primary screen, S. cerevisiae, multiplex flow cytometry, MLPCN library | hit rate 0.51% among 330,000 | GFP response vs DMSO, % at 10 µM | S. cerevisiae MEP2-GFP strain, 3 h; 100% = DMSO control level;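 active means GFP response versus DMSO above a set limit, roughly screen mean plus 3 SD, cut at about 180% in these data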;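 further: median GFP fluorescence of the barcode-gated MEP2-GFP cells per well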
# LAP4-GFP MLPCN – modulators of LAP4-GFP expression in yeast, primary screen, S. cerevisiae, multiplex flow cytometry, MLPCN library; 3 h; median GFP as percent of DMSO wells; GFP response vs DMSO, % at 10 µM; hit rate 0.34% among 320,000; AID 2023, 2009;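 active means GFP response vs DMSO above a set limit, about the screen mean plus 3 SD, cut at about 150% in these data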
# AGP1-GFP MLPCN – modulators of AGP1-GFP expression in yeast TOR pathway, primary screen, cell-based, multiplex flow cytometry, S. cerevisiae, MLPCN library; 3 h; GFP as percent of DMSO wells; GFP response vs DMSO, % at 10 µM; hit rate 0.02% among 320,000; AID 2066, 2009;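 active means GFP response relative to DMSO above a set limit, near screen average plus 3 SD, cut at about 150% in these data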;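 further: median GFP channel fluorescence of the gated AGP1 strain per well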
# LAP4 cherry2 – LAP4-GFP expression modulators in yeast, confirmation, cell-based, second cherry pick, flow cytometry; AID 2621, 2010; S. cerevisiae LAP4-GFP strain, 3 h; GFP response vs DMSO, % at 10 µM; hit rate 20% among 590; shares compounds with LAP4-GFP MLPCN;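 active means GFP signal as percent of the solvent control above about 150%, meaning raised reporter expression, limit read from the data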;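 further: ratio of well median GFP fluorescence to plate DMSO mean so 100% = DMSO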
# MEP2 cherry2 – modulators of MEP2-GFP levels in yeast, confirmation, S. cerevisiae, flow cytometry GFP, second cherry picks; GFP response vs DMSO, % at 10 µM; S. cerevisiae MEP2-GFP strain, 3 h; shares compounds with LAP4-GFP MLPCN; hit rate 10% among 590;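 active means GFP signal above 150% of the solvent control wells, that is a rise of more than half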;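 further: median channel GFP fluorescence of all gated yeast cells per well; ratio of median GFP to plate DMSO average so 100% = DMSO level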
# RPL19A GFP CP2 – RPL19A-GFP modulators in TOR pathway yeast, confirmation, cell-based, S. cerevisiae, flow cytometry, second cherry pick | shares compounds with LAP4-GFP MLPCN | S. cerevisiae RPL19A-GFP strain, 3 h; hits give low values; 100% means same as DMSO wells | GFP response vs DMSO, % at 10 µM | hit rate 3% among 590;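 active means under 65% GFP response relative to DMSO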;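 further: median GFP channel fluorescence per well over the all cells gate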
# CIT2-GFP pick2 – modulators of CIT2-GFP expression in yeast, confirmation, flow cytometry, second cherry pick, single plex | S. cerevisiae CIT2-GFP strain, 3 h; DMSO control wells read 100% | hit rate 8% among 590 | GFP response vs DMSO, % at 10 µM | AID 2624, 2010 | shares compounds with LAP4-GFP MLPCN;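 active means GFP response vs DMSO above about 150%, limit read from the data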;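 further: median green fluorescence per well over all gated yeast cells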
# AGP1-GFP pick2 – AGP1-GFP expression modulators, hit retest, confirmation, cell-based, flow cytometry, S. cerevisiae, cherry pick set 2. S. cerevisiae AGP1-GFP strain, 3 h. shares compounds with LAP4-GFP MLPCN. 590 tested, under 10 active. percent response vs DMSO, % at 10 µM;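 active means over 150 percent of DMSO response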;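 further: median GFP channel fluorescence over all cells without mother daughter split; sample median GFP divided by mean DMSO control so 100% equals DMSO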
# Yeast autofluor – compound autofluorescence in yeast s288c, dose response, artefact control for yeast TOR pathway GFP screen, s288c strain; S. cerevisiae s288c, 520 nm autofluorescence, flow cytometry, 3 h; hits give high values; zero means same as solvent-only cells; shares compounds with LAP4-GFP MLPCN; fluorescence change (kMESF span) at 33 µM; 610 tested, under 10 active; AID 2757, 2010;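 active means fluorescence span over the dose series, or activity score, above about 33, limit read from the data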
# s288c autofl DR – autofluorescence of compounds in yeast s288c, dose response, artefact control for yeast TOR pathway GFP screen, primary hits, KU SAR, s288c parental; shares compounds with LAP4-GFP MLPCN; S. cerevisiae s288c parental, compound autofluorescence, flow cytometry, 3 h; fluorescence change (span) at 33 µM; 110 tested, under 10 active; AID 488829, 2010;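 active means fluorescence change span, or the activity score built from it, above 25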
# TORC1 bypass gr – wild-type yeast growth inhibition sparing TORC1 bypass cells, mechanism study for yeast TOR pathway GFP screen, BY4741 wild type, TORC1 bypass strain; S. cerevisiae BY4741 spot growth rating, 48-72 h; hits give low values; growth rating (0-3) at 30 µM; 120 tested, under 10 active; shares compounds with LAP4-GFP MLPCN;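 active means growth rating at most 1 for wild type yeast while the TORC1 bypass strain still grows fully, rated 3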
# An asterisk follows results filed as active; nt = not tested or not shown.
SMILES,RPL19A-GFP yeast,CIT2 TOR yeast,MEP2 TOR yeast,LAP4-GFP MLPCN,AGP1-GFP MLPCN,LAP4 cherry2,MEP2 cherry2,RPL19A GFP CP2,CIT2-GFP pick2,AGP1-GFP pick2,others
CCCc1c(O)nc(SCCN(CC)CC)n(C(=O)c2ccccc2)c1=O,36*,115,248*,116,28,97,102,99,96,99,
CCCNc1nc(C)cc(-c2cc(C(=O)NCc3ccccc3)on2)n1,97,92,93,153*,82,101,98,98,97,97,
CCOC(=O)c1sc(Nc2ccccc2Cl)nc1C,52,82,168,109,73,99,98,100,94,95,
CC1(C)C(=O)N(CCN2CCC(C(=O)c3ccc(F)cc3)CC2)c2ccccc21,99,88,99,130,90,nt,nt,nt,nt,nt,
CC1=NN(c2ccccc2)C(=O)/C1=C/c1cccc(C)c1,107,100,101,101,93,nt,nt,nt,nt,nt,
COc1cc(CC(NC(C)=O)C(=O)NC2CCN(C(=O)Nc3ccc(C)cc3)CC2)cc(OC)c1 (configuration not stated),106,112,120,102,113,nt,nt,nt,nt,nt,
O=C(O)CCC(NC(=O)OCc1ccccc1)C(=O)O (configuration not stated),98,98,104,107,99,nt,nt,nt,nt,nt,
CCN1C(=O)/C(=C\C(=O)c2cccs2)c2cc(Br)ccc21,100,78,98,196*,91,nt,nt,nt,nt,nt,Yeast autofluor=1.6
Cc1cc(/C=C2/SC(=S)N(c3cccc(Cl)c3)C2=O)c(C)n1-c1cccnc1,107,120,154,154*,106,nt,nt,nt,nt,nt,Yeast autofluor=3.5
CCCCC1OC23CCCCC2C(C#N)(C(=N)O3)C1(C#N)C#N (configuration not stated),64,93,189*,97,70,nt,nt,nt,nt,nt,Yeast autofluor=0.31
CC(C)(C)NC(=O)NC(=O)CSc1n[nH]c(-c2ccccc2Br)n1,101,120,97,100,118,nt,nt,nt,nt,nt,
Cc1cc(C)cc(OCC(=O)OCC(=O)NC2CC2)c1,84,80,100,183*,112,97,102,101,98,102,
Cc1ccc(O)c(C(=O)CC(=O)c2ccccc2Cl)c1,51,69,111,74,51,104,102,99,109,97,
O=C(NNC(=S)NC(=O)C12CC3CC(CC(C3)C1)C2)c1ccncc1,83,nt,117,182*,94,nt,nt,nt,nt,nt,Yeast autofluor=1.5
Cc1ccc(F)c(CNC(=O)C2CCC(=O)N(CCCN3CCCC3=O)C2)c1F (configuration not stated),98,107,100,99,99,nt,nt,nt,nt,nt,
CC(=O)c1ccc(N2CCN(C(=O)c3ccc(Br)cc3)CC2)c(F)c1,103,90,110,162*,121,nt,nt,nt,nt,nt,Yeast autofluor=1.9;s288c autofl DR=0.52;TORC1 bypass gr=3
N#CCc1nc2ccc(S(=O)(=O)N3CCOCC3)cc2s1,97,104,95,104,105,nt,nt,nt,nt,nt,
O=c1[nH]ncn1-c1ccccc1C(F)(F)F,103,104,103,91,105,nt,nt,nt,nt,nt,
CC(=O)c1ccc(NC(=O)Cn2c3ccccc3c3nc(=O)cc(C)n32)cc1,56,84,156,92,71,100,102,100,97,100,
COC(=O)Cn1cc(/C=C/c2cc[n+](C)cc2)c2ccccc21,100,112,114,109,106,nt,nt,nt,nt,nt,
COc1ccccc1NC(=O)CC(=O)c1ccccc1,104,100,116,103,92,101,101,97,106,91,
COC(=O)c1nc(-c2ccccc2)n[nH]1,102,86,106,100,97,nt,nt,nt,nt,nt,
Cc1ccc(NC(=O)c2cc(-c3ccc4c(c3)OCO4)on2)cc1C,104,106,106,101,104,nt,nt,nt,nt,nt,
C=C(C)[C@@H]1CCC2(C(=O)O)CC[C@]3(C)[C@H](CC[C@@H]4[C@@]5(C)CCC(=O)C(C)(C)[C@@H]5CC[C@]43C)[C@@H]12 (some centres not stated),101,79,91,109,90,nt,nt,nt,nt,nt,
COc1ccc(C2=CC(=O)N(Nc3ccccc3)C2=O)cc1,77,70,92,232*,100,nt,nt,nt,nt,nt,Yeast autofluor=1.6
Cc1ccnc2c1ccc1c(C)ccnc12,94,85,101,166*,90,99,110,97,96,97,
O=C1ON=C(c2ccccc2)/C1=C\c1ccco1,74,67,105,219*,72,nt,nt,nt,nt,nt,Yeast autofluor=1.6;s288c autofl DR=0.89;TORC1 bypass gr=3
C=C1CCN([C@@H](C)C(=O)OCc2cccc(C)c2)S(=O)(=O)c2ccccc21,98,125,98,153*,92,99,98,100,98,97,
Cc1cc(-c2cc(C(=O)NCc3ccccc3)on2)nc(NCC2CC2)n1,100,96,113,109,100,102,97,98,100,98,

# High-throughput results as filed in PubChem.
